Pf Dd2 inh = Plasmodium falciparum Dd2 growth inhibition; Potency, µM (highest dose often 28.9 µM), for inactives: at the highest dose activity, negative = inhibition, most hits filed as inhibitors; P. falciparum Dd2 growth, SYBR Green, 72 h; 4.3% of 120,000 active; active = well fitted inhibition curve with a large enough effect;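 note: plate controls were DMSO vehicle for no effect and reference drug for full effect; nearly all actives have a fitted effect of over 65% in size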
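Readout: SYBR Green fluorescence, 485 nm excitation, 535 nm emission, after ~16 h lysis at 37C. Before that, Dd2-infected red cells (2.5% hematocrit) grew 72 h with compound, 29 uM top final concentration.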
The depositor's hits bear a star; [ ] = another dose, or the depositor's remark. The full list was thinned out, with hits kept by preference. Potency is the fitted concentration of half-maximal effect.

How did CCc1ccccc1NC(=O)C1c2ccccc2C(=O)N(CCOC)C12CCCC2 (stereo not drawn) do in these assays?
Pf Dd2 inh: inactive

Results for Cc1cc(C)cc(-n2c(-c3ccccc3)c(C)n3c4c(=O)n(C)c(=O)n(C)c4nc23)c1 ?
Pf Dd2 inh: 20.9%

What do the screens show for `Cc1ccc(-c2nnc(Nc3ccc(O)cc3)c3ccccc23)cc1S(=O)(=O)NCC1CCCO1` (stereo not drawn)?
Pf Dd2 inh: 5.01µM*

What do the screens show for `CCOc1ccc(-c2cc3nc(C4CCN(C(=O)OC(C)(C)C)CC4)c(C(=O)Nc4ccc(C)cc4Cl)cn3n2)cc1`?
Pf Dd2 inh: 3.98µM*

What do the screens show for `COc1ccc(C2=C(C(C)=O)Sc3nnc(-c4ccc(Cl)cc4)n3N2C(C)=O)cc1OC`?
Pf Dd2 inh: 1.41µM*

Results for COc1cc(NC(=O)Cn2c(-c3ccc(Cl)cc3)nc(C)cc2=O)cc(OC)c1OC ?
Pf Dd2 inh: inactive

How did Cc1cnc(C)c(-c2cc(O)c3c(c2)CN(C(=O)C2CCOC2)CCO3)n1 (stereo not drawn) do in these assays?
Pf Dd2 inh: -15.7%

What do the screens show for `O=C(NCc1ccc2c(c1)OCO2)c1nc(-c2ccc(Cl)cc2Cl)c2ccccn12`?
Pf Dd2 inh: inactive

How did Cc1noc(C)c1[S+](=O)([O-])N1CCC(N2CCCOC2=O)CC1 do in these assays?
Pf Dd2 inh: -1.5%[44.1 µM]

Results for Cc1nnc(N2CCC(CO)(CN3CCCC3)CC2)c2ccccc12 ?
Pf Dd2 inh: inactive

Results for COc1ccc(CN2CCc3nc(N4CCN(C)CC4)[nH]c(=O)c3CC2)c(OC)c1 ?
Pf Dd2 inh: 36.8%[5.79 µM]

What do the screens show for `O=C(c1ccsc1)N1CCCN(c2cc(-c3ccc(Cl)cc3)[nH]n2)CC1`?
Pf Dd2 inh: -3.7%

How did CCOC(=O)c1oc2ccc(S(=O)(=O)NCC3Cn4cccc4C(=O)N3C)cc2c1C (stereo not drawn) do in these assays?
Pf Dd2 inh: 12.6µM*

Results for CCC(=O)N1CCN(C2CCN(Cc3cccnc3)C2=O)CC1 (stereo not drawn) ?
Pf Dd2 inh: -3.4%

Results for CC(C)Oc1ccc2c(NC(=O)c3cocn3)nn(CC(F)(F)F)c2c1 ?
Pf Dd2 inh: -15.7%

How did CCn1cc(S(=O)(=O)N2CCC3(CCC3OC)CC2)cn1 (stereo not drawn) do in these assays?
Pf Dd2 inh: -5.6%

What do the screens show for `COc1cccc2c1OCCCN(Cc1nnc(-c3ccccc3)o1)C2`?
Pf Dd2 inh: -11.0%

What do the screens show for `COc1ccccc1C1C=C(c2ccc(C(C)C)cc2)Nc2nnnn21` (stereo not drawn)?
Pf Dd2 inh: inactive

What do the screens show for `O=C(C[C@@H]1CCNC[C@@H]1Cc1cc(CSc2ccccc2)on1)NCc1cccnc1`?
Pf Dd2 inh: inactive

What do the screens show for `Cc1ccc(CN2CCC(C3CCN(S(C)(=O)=O)CC3)C2)o1` (stereo not drawn)?
Pf Dd2 inh: inactive

Results for CC(C)(CC(=O)O)CC(=O)N1Cc2[nH]cnc2C[C@H]1c1nc(-c2ccncc2)no1 ?
Pf Dd2 inh: -18.9%[44.1 µM]

What do the screens show for `COc1ccc(CC(=O)NCc2ccc3c(c2)CCN3C(=O)c2ccccc2)cc1OC`?
Pf Dd2 inh: 15.7%

Results for CCC(C)NC(=O)C(NC(=O)c1ccccc1Cl)C1CCN(C(=O)c2cccc(OC)c2)CC1 (stereo not drawn) ?
Pf Dd2 inh: inactive

What do the screens show for `CC(C)Cc1cn(CC2CCCN(C(=O)c3n[nH]c4c3CCCC4)C2)nn1` (stereo not drawn)?
Pf Dd2 inh: -3.4%

What do the screens show for `O=C(CC1CCCCC1)N1CCCC(c2noc(COc3ccccc3F)n2)C1` (stereo not drawn)?
Pf Dd2 inh: inactive

Results for COc1ccc(NC(=O)CC2C(=O)N(c3ccc(OC)cc3)C(=O)N2C2CCCCC2)cc1 (stereo not drawn) ?
Pf Dd2 inh: inactive

Results for COC[C@]1(O)CCN(C(=O)C2(c3ccc(OC)cc3)CC2)CC1(C)C ?
Pf Dd2 inh: -0.6%

What do the screens show for `O=C1NCCCCCCN(Cc2ccncc2)[C@@H]2CN(S(=O)(=O)c3ccc4c(c3)CCC4)CC[C@H]12`?
Pf Dd2 inh: 2.82µM*

What do the screens show for `COc1ccc(NC(=O)CSc2nc(-c3ccccc3)c3ccccc3n2)cc1`?
Pf Dd2 inh: 26.6%

Results for CCCCNC(=O)N1CCC2(CC1)C(=O)N(CC(=O)NC(C)c1ccccc1)CN2c1ccccc1 (stereo not drawn) ?
Pf Dd2 inh: inactive

What do the screens show for `O=C(CCc1conc1-c1ccc(F)cc1)NCc1cccc(Br)c1`?
Pf Dd2 inh: inactive

How did Cc1sc2ccn(C)c(=O)c2c1C(=O)NCc1cccc(F)c1 do in these assays?
Pf Dd2 inh: -13.3%

Results for CCn1ncc(N2CCC(NC(=O)Cc3ccsc3)CC2)cc1=O ?
Pf Dd2 inh: -5.3%

Results for CC(=O)c1cccc(NC(=O)CCCSc2nc(-c3ccco3)cc(C(F)(F)F)n2)c1 ?
Pf Dd2 inh: 3.0%

Results for Cc1ccc(CN2C(=O)[C@@H]3C[C@@H](O)CN3C3(CN(CC4CC4)C3)C2=O)o1 ?
Pf Dd2 inh: -4.7%[44.1 µM]

Results for O=C(Nc1cccn2nc(C3CCC3)nc12)c1ccc(F)cc1 ?
Pf Dd2 inh: inactive

What do the screens show for `CCOCCCN(Cc1ccco1)C(=O)c1cc2c(=O)[nH]c3ccc(C)cc3c2s1`?
Pf Dd2 inh: 10µM*

How did Cc1ccc(NC(=O)N[C@@H]2C=C(C(=O)N[C@@H](Cc3cccs3)C(N)=O)C[C@@H](O)[C@@H]2O)cc1 do in these assays?
Pf Dd2 inh: -3.3%

Results for CCN(CC)Cc1cnc2c(C(=O)Nc3ccc(OC)cc3)cnn2c1 ?
Pf Dd2 inh: -28.1%

How did COc1ccc(-c2noc([C@@H](C)NC(=O)c3cc(C)n(C)n3)c2C(=O)O)cc1 do in these assays?
Pf Dd2 inh: -17.6%[44.1 µM]

Results for Cc1nccn1-c1ccc(NC(=O)C2CCCN(c3ncccc3C#N)C2)cc1 (stereo not drawn) ?
Pf Dd2 inh: -25.6%

What do the screens show for `Cc1ccc(NC(=O)C2CCCN(c3ncnc4c3nc3n4CCCCC3)C2)cc1F` (stereo not drawn)?
Pf Dd2 inh: 22.6%

What do the screens show for `Cc1cc(F)ccc1NC(=O)CCSc1nc(-c2ccco2)cc(C(F)(F)F)n1`?
Pf Dd2 inh: 8.91µM*

Results for COC1C(=O)N(C2CCN(Cc3cn(C)c4ccccc34)CC2)C12CCOCC2 (stereo not drawn) ?
Pf Dd2 inh: inactive

What do the screens show for `COc1ccc(CN2CCN(Cc3cc4ccccc4[nH]3)CC2CCO)c(C)c1C` (stereo not drawn)?
Pf Dd2 inh: 8.91µM*

What do the screens show for `Cc1ccc(Sc2c(C)nn(C(=O)c3ccc(Br)cc3)c2C)cc1`?
Pf Dd2 inh: 26.9%

How did COCC(=O)N1CCCCCCNC(=O)[C@@H]2CCCC[C@@H]21 do in these assays?
Pf Dd2 inh: 25.3%

How did Cc1cccc(C(=O)N2CCC(n3cc(-c4nc(C)no4)nn3)CC2)c1 do in these assays?
Pf Dd2 inh: -5.8%

How did Cn1cc(S(=O)(=O)c2ccc(Cl)cc2)c(=O)c2cc(F)c(N3CCCCCC3)cc21 do in these assays?
Pf Dd2 inh: 14.1µM*

What do the screens show for `CCCCCC(=O)Nc1ccc([C@H]2OCC(=O)N[C@@H]2CO)cc1`?
Pf Dd2 inh: inactive

What do the screens show for `COc1ccc(NC(=O)c2c(NC(=O)c3cccc(C)c3)sc3c2CCC3)cc1`?
Pf Dd2 inh: -10.4%

High-throughput results deposited in PubChem by National Center for Advancing Translational Sciences (NCATS).
